Data reported in PubChem BioAssay (EPA / NIEHS).
Calls of active or inactive are those of the source. Rule for the calls: active = hit-call score of the fitted dose curve at least 0.9, where 1 is the maximum; inactive = score below 0.9.

Experiments:
[1] = read-out: Cytochrome P450 (CYP1A1), CYP1A1 (gene 1543); test: LTEA_HepaRG_CYP1A1: Life Technologies and Expression Analysis (LTEA) Assay for Cytochrome P450 (CYP1A1) using HepaRG (AID 2283454); settings: mRNA level, 48 h; actives raise or lower the signal
Summary of the method: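 Differentiated human HepaRG cells, after 48 h plating, exposed in duplicate for 48 h in serum-free induction medium to 8 half-log concentrations up to 100 uM in 0.5% DMSO. CYP1A1 mRNA by qRT-PCR, normalized to ACTB/GAPDH/POLR2A; bidirectional fit versus DMSO.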

[2] = read-out: Forkhead box O1 (FOXO1), FOXO1 (gene 2308); test: LTEA_HepaRG_FOXO1: Life Technologies and Expression Analysis (LTEA) Assay for Forkhead box O1 (FOXO1) using HepaRG (AID 2283456); settings: mRNA level, 48 h; actives raise or lower the signal
Summary of the method: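 FOXO1 transcript quantified by qRT-PCR after 48 h chemical exposure (top 100 uM, half-log steps, 0.5% DMSO) of HepaRG cells, housekeeping-normalized (ACTB/GAPDH/POLR2A). Changes fitted in both directions relative to vehicle.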

[3] = read-out: Forkhead box O3 (FOXO3), FOXO3 (gene 2309); test: LTEA_HepaRG_FOXO3: Life Technologies and Expression Analysis (LTEA) Assay for Forkhead box O3 (FOXO3) using HepaRG (AID 2283459); settings: mRNA level, 48 h; actives raise or lower the signal
Summary of the method: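 FOXO3 transcript measured by qRT-PCR (normalized to ACTB, GAPDH, POLR2A) after 48 h exposure of HepaRG cells in serum-free induction medium. Duplicates, eight half-log concentrations up to 100 uM, 0.5% DMSO; gain or loss fitted against DMSO.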

[4] = read-out: ABC Transporter (ABCB1), ABCB1 (gene 5243); test: LTEA_HepaRG_ABCB1: Life Technologies and Expression Analysis (LTEA) Assay for ABC Transporter (ABCB1) using HepaRG (AID 2283460); settings: mRNA level, 48 h; actives raise or lower the signal
Summary of the method: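 ABCB1 transcript level measured by TaqMan qRT-PCR against three housekeeping genes after 48 h chemical exposure of differentiated HepaRG cells. Top concentration 100 uM, half-log steps, eight points, 0.5% DMSO vehicle; bidirectional fit relative to DMSO.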

[5] = read-out: growth arrest and DNA damage 45 (GADD45B), GADD45B (gene 4616); test: LTEA_HepaRG_GADD45B: Life Technologies and Expression Analysis (LTEA) Assay for growth arrest and DNA damage 45 (GADD45B) using HepaRG (AID 2283461); settings: mRNA level, 48 h; actives raise or lower the signal
Summary of the method: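 Differentiated human HepaRG cells in serum-free induction medium exposed 48 h in duplicate to eight concentrations, top 100 uM, half-log steps, 0.5% DMSO. GADD45B mRNA by TaqMan qRT-PCR, normalized to ACTB, GAPDH, POLR2A; bidirectional fit versus DMSO.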

[6] = read-out: ABC Transporter (ABCC3), ABCC3 (gene 8714); test: LTEA_HepaRG_ABCC3: Life Technologies and Expression Analysis (LTEA) Assay for ABC Transporter (ABCC3) using HepaRG (AID 2283462); settings: mRNA level, 48 h; actives raise or lower the signal
Summary of the method: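 Differentiated human HepaRG cells exposed 48 h in serum-free induction medium, 0.5% DMSO vehicle, 8-point half-log series to 100 uM in duplicate. ABCC3 mRNA by qRT-PCR, normalised to ACTB, GAPDH, POLR2A; bidirectional fit vs DMSO.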

[7] = read-out: ABC Transporter (ABCB11), ABCB11 (gene 8647); test: LTEA_HepaRG_ABCB11: Life Technologies and Expression Analysis (LTEA) Assay for ABC Transporter (ABCB11) using HepaRG (AID 2283463); settings: mRNA level, 48 h; actives raise or lower the signal
Summary of the method: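 ABCB11 transcript levels quantified by TaqMan qRT-PCR against three housekeeping genes after 48 h chemical exposure of HepaRG cultures. Concentrations up to 100 uM in half-log steps, 0.5% DMSO vehicle; both induction and suppression scored.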

[8] = read-out: ABC Transporter (ABCC2), ABCC2 (gene 1244); test: LTEA_HepaRG_ABCC2: Life Technologies and Expression Analysis (LTEA) Assay for ABC Transporter (ABCC2) using HepaRG (AID 2283464); settings: mRNA level, 48 h; actives raise or lower the signal
Summary of the method: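 Differentiated HepaRG cells in serum-free induction medium exposed 48 h to eight half-log concentrations up to 100 uM, 0.5% DMSO, in duplicate. ABCC2 mRNA measured by qRT-PCR (TaqMan, Fluidigm), normalized to ACTB, GAPDH and POLR2A. Fitted in both directions against DMSO.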

[9] = read-out: ATP-citrate lyase (ACLY), ACLY (gene 47); test: LTEA_HepaRG_ACLY: Life Technologies and Expression Analysis (LTEA) Assay for ATP-citrate lyase (ACLY) using HepaRG (AID 2283466); settings: mRNA level, 48 h; actives raise or lower the signal
Summary of the method: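 ACLY mRNA quantified by qRT-PCR on Fluidigm arrays against three housekeeping genes, after 48 h chemical treatment of HepaRG cells (top concentration 100 uM, half-log steps, 0.5% DMSO vehicle). Up- or down-regulation fitted relative to DMSO.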

[10] = read-out: Peroxisomal acyl-coenzyme A oxidase 1 (ACOX1) gene, ACOX1 (gene 51); test: LTEA_HepaRG_ACOX1: Life Technologies and Expression Analysis (LTEA) Assay for Peroxisomal acyl-coenzyme A oxidase 1 (ACOX1) gene using HepaRG (AID 2283467); settings: mRNA level, 48 h; actives raise or lower the signal
Summary of the method: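 ACOX1 transcript levels were quantified by TaqMan qRT-PCR against three housekeeping genes after 48 h chemical exposure of differentiated human HepaRG cells. Exposure used eight half-log steps topping at 100 uM, 0.5% DMSO vehicle, in duplicate. Bidirectional curve fits were made relative to DMSO.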

[11] = read-out: Bcl-2 (BAD) gene, BAD (gene 572); test: LTEA_HepaRG_BAD: Life Technologies and Expression Analysis (LTEA) Assay for Bcl-2 (BAD) gene using HepaRG (AID 2283469); settings: mRNA level, 48 h; actives raise or lower the signal
Summary of the method: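 Read-out: qRT-PCR of BAD mRNA, normalized to three housekeeping genes. Human HepaRG cultures got 48 h chemical exposure in 0.5% DMSO, duplicate eight-point half-log series topping at 100 uM. Gain or loss of signal fitted versus DMSO vehicle.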

[12] = read-out: Bcl-2 (BAX) gene, BAX (gene 581); test: LTEA_HepaRG_BAX: Life Technologies and Expression Analysis (LTEA) Assay for Bcl-2 (BAX) gene using HepaRG (AID 2283470); settings: mRNA level, 48 h; actives raise or lower the signal
Summary of the method: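 qRT-PCR read-out of BAX mRNA, normalized to three housekeeping genes, after 48 h chemical exposure of human HepaRG cells in serum-free induction medium; eight-point half-log series, top 100 uM, 0.5% DMSO vehicle; bidirectional fit versus DMSO.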

[13] = read-out: adenosine kinase (ADK) gene, ADK (gene 132); test: LTEA_HepaRG_ADK: Life Technologies and Expression Analysis (LTEA) Assay for adenosine kinase (ADK) gene using HepaRG (AID 2283471); settings: mRNA level, 48 h; actives raise or lower the signal
Summary of the method: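 HepaRG (human liver), 48 h chemical exposure, 8-pt half-log series, top 100 uM, 0.5% DMSO vehicle. Readout: ADK mRNA by qRT-PCR vs housekeeping genes; bidirectional curve fit relative to DMSO baseline.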

[14] = read-out: Alpha-fetoprotein (AFP) gene, AFP (gene 174); test: LTEA_HepaRG_AFP: Life Technologies and Expression Analysis (LTEA) Assay for Alpha-fetoprotein (AFP) gene using HepaRG (AID 2283472); settings: mRNA level, 48 h; actives raise or lower the signal
Summary of the method: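 qRT-PCR (Fluidigm TaqMan) readout of AFP transcript, normalized to three housekeeping genes, fitted bidirectionally against 0.5% DMSO baseline. HepaRG cells received chemicals for 48 h in serum-free induction medium, top concentration 100 uM, half-log steps.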

BCL2L11 (gene 10018) = test: LTEA_HepaRG_BCL2L11: Life Technologies and Expression Analysis (LTEA) Assay for Bcl-2 (BCL2L11) gene using HepaRG (AID 2283473); settings: mRNA level, 48 h; actives raise or lower the signal
Summary of the method: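 Differentiated human HepaRG cells were exposed 48 h in serum-free induction medium to eight half-log concentrations up to 100 uM in 0.5% DMSO, in duplicate. BCL2L11 mRNA was quantified by TaqMan qRT-PCR, normalized to ACTB, GAPDH and POLR2A; induction or repression fitted versus DMSO.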

[15] = read-out: Apolipoprotein A-V (APOA5) gene, APOA5 (gene 116519); test: LTEA_HepaRG_APOA5: Life Technologies and Expression Analysis (LTEA) Assay for Apolipoprotein A-V (APOA5) gene using HepaRG (AID 2283474); settings: mRNA level, 48 h; actives raise or lower the signal
Summary of the method: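 Differentiated HepaRG cells in serum-free induction medium, exposed 48 h in duplicate to eight half-log concentrations topping at 100 uM (0.5% DMSO). APOA5 mRNA by Fluidigm TaqMan qRT-PCR, normalized to ACTB, GAPDH and POLR2A; bidirectional fit versus DMSO.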

[16] = read-out: Apoptosis regulator Bcl-2 (Homo sapiens) (UniProt P10415); test: LTEA_HepaRG_BCL2: Life Technologies and Expression Analysis (LTEA) Assay for Bcl-2 gene using HepaRG (AID 2283475); settings: mRNA level, 48 h; actives raise or lower the signal
Summary of the method: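 qRT-PCR read-out (Fluidigm TaqMan) of BCL2 transcript, normalised to three housekeeping genes, after 48 h chemical exposure of HepaRG cells; 8-point half-log series, top 100 uM, 0.5% DMSO vehicle. Gain or loss of signal fitted relative to DMSO baseline.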

[17] = read-out: Bcl-2 (BID) gene, BID (gene 637); test: LTEA_HepaRG_BID: Life Technologies and Expression Analysis (LTEA) Assay for Bcl-2 (BID) gene using HepaRG (AID 2283476); settings: mRNA level, 48 h; actives raise or lower the signal
Summary of the method: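 HepaRG, 48 h exposure, 8-pt half-log series, top 100 uM, 0.5% DMSO vehicle, duplicates. Readout: BID mRNA by TaqMan qRT-PCR; housekeeping-normalized; bidirectional curve fit vs DMSO baseline.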

Caspase-3 (Homo sapiens) = Caspase-3 (Homo sapiens) (UniProt P42574); test: LTEA_HepaRG_CASP3: Life Technologies and Expression Analysis (LTEA) Assay for cysteine-aspartic acid protease (CASP3) using HepaRG (AID 2283477); settings: mRNA level, 48 h; actives raise or lower the signal
Sequence of Caspase-3 (Homo sapiens) (P42574 whole entry, looked up): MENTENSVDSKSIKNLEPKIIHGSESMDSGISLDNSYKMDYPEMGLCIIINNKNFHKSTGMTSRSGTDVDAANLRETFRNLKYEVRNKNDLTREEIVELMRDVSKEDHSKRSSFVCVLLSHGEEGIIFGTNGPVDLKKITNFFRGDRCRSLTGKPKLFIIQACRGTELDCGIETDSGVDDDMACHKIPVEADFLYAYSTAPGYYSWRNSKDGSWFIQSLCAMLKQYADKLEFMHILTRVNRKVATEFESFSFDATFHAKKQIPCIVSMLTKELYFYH
Summary of the method: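 Differentiated HepaRG cells, plated 48 h, were treated in duplicate in serum-free induction medium for 48 h with eight half-log concentrations up to 100 uM in 0.5% DMSO. CASP3 mRNA measured by qRT-PCR, normalized to ACTB, GAPDH, POLR2A.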

[18] = CEETOX_H295R_TESTO: CeeTox H295R High-throughput Steroidogenesis Assay for Testosterone (TESTO) (AID 2283457); settings: actives raise or lower the signal;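 note: cells exposed to chemicals for 48 h before medium collection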
Summary of the method: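 H295R adrenal cells, passage ≤10, exposed to chemicals for 48 h. Testosterone in medium measured by MTBE extraction and HPLC-MS/MS against a 7-point standard curve. Bidirectional fit versus DMSO; MTT viability checked in the same wells.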

Measured: AC50

Sequence of Apoptosis regulator Bcl-2 (Homo sapiens) (P10415 whole entry, looked up): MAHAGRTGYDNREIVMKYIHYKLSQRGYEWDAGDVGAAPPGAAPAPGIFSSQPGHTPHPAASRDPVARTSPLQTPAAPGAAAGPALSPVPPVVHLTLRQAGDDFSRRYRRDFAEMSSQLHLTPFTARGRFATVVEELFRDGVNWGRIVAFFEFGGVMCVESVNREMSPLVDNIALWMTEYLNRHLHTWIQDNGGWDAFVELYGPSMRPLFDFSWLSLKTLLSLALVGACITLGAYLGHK

C=CC(=O)OCCCCCC(C)C
active: [1] 50 µM | [15] 0.483 µM
inactive: [2] | [3] | [4] | [5] | [6] | [7] | [8] | [9] | [10] | [11] | [12] | [13] | [14] | BCL2L11 (gene 10018) | [16] | [17] | Caspase-3 (Homo sapiens)

CCOP(=S)(OCC)Oc1nc(Cl)c(Cl)cc1Cl
active: [1] 34.4 µM | [18] 62.6 µM
inactive: [2] | [3] | [4] | [5] | [6] | [7] | [8] | [9] | [10] | [11] | [12] | [13] | [14] | BCL2L11 (gene 10018) | [15] | [16] | [17] | Caspase-3 (Homo sapiens)
